Laboratory results reported in the supplement of paper PMC7411054.
Structures can show the parent of a compound that is named as a salt.

These compounds were tested on HepG2-GM130-SQSTM1 (assay: lowest phenotypically active concentration; higher = less potent). Details: treatment time: 24 h.
Summary of the method: (§1)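 Live-cell features were measured per well and normalised to solvent control wells after fifteen gene-edited A549, HepG2 and WPMY1 reporter lines had been treated for 24 h at 0.3, 1, 3 or 9 µM in four wells each. A condition was deviating when ≥3 of 4 wells sat beyond the 95th percentile of control Euclidean distances. It was reproducible when the median replicate Pearson correlation exceeded the 95th percentile of non-replicates. Phenotypic activity demanded both.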

Row | SMILES | lowest phenotypically active concentration
1 | COc1ccc(C[C@H]2NC[C@H](O)[C@H]2OC(C)=O)cc1 [Anisomycin] | ≤ 0.3 µM
2 | C[C@@H]1CC[C@H]2[C@@H](C)C(=O)O[C@@H]3O[C@@]4(C)CC[C@@H]1[C@]32OO4 [Artemisinin] | 3 µM
3 | Cc1sc2c(c1C)C(c1ccc(Cl)cc1)=N[C@@H](CC(=O)OC(C)(C)C)c1nnc(C)n1-2 | ≤ 0.3 µM
4 | CN1C[C@H](C(=O)N[C@]2(C)O[C@@]3(O)[C@@H]4CCCN4C(=O)[C@H](Cc4ccccc4)N3C2=O)C[C@@H]2c3cccc4[nH]cc(c34)C[C@H]21.CN1C[C@H](C(=O)N[C@]2(C)O[C@@]3(O)[C@@H]4CCCN4C(=O)[C@H](Cc4ccccc4)N3C2=O)C[C@@H]2c3cccc4[nH]cc(c34)C[C@H]21 [dihydroergotamine] | 9 µM
5 | C[C@@]12C(=O)OC(=O)[C@]1(C)[C@H]1CC[C@@H]2O1 [Cantharidin] | 9 µM
6 | COc1cc2c(c(OC)c1OC)-c1ccc(OC)c(=O)cc1[C@@H](NC(C)=O)CC2 [colchicine] | ≤ 0.3 µM
7 | N#CC(C#N)=NNc1cccc(Cl)c1 | 9 µM
8 | CCN1CCN(C(=O)Cc2ccc(Nc3ncc(F)c(Nc4ccc(C(=O)Nc5ccccc5Cl)cc4)n3)cc2)CC1 | 1 µM
9 | O=C(NCCN1CCC2(CC1)C(=O)NCN2c1cccc(F)c1)c1ccc(F)c(F)c1 [ML 298 hydrochloride] | 9 µM
10 | CCn1cnc2c(Nc3cccc(Cl)c3)nc(N[C@H]3CCCC[C@H]3N)nc21 | 1 µM
11 | O=C(Nc1ccncc1)C(=O)c1cn(Cc2ccc(Cl)cc2)c2ccccc12 [Indibulin] | ≤ 0.3 µM
12 | CC[C@@H](C(=O)[C@@H](C)[C@@H](O)[C@H](C)[C@@H]1O[C@@H]([C@@H](CC)C(=O)O)CC[C@@H]1C)[C@H]1O[C@]2(C=C[C@@H](O)[C@]3(CC[C@@](C)([C@H]4CC[C@](O)(CC)[C@H](C)O4)O3)O2)[C@H](C)C[C@@H]1C [Salinomycin Sodium] | 1 µM
13 | CN1C[C@H](C(=O)N[C@]2(C)O[C@@]3(O)[C@@H]4CCCN4C(=O)[C@H](Cc4ccccc4)N3C2=O)C=C2c3cccc4[nH]cc(c34)C[C@H]21 [ergotamine] | 3 µM
14 | N#CC(C#N)=NNc1ccc(OC(F)(F)F)cc1 | 9 µM
15 | COC1=CC(C)=C[C@@H](C)[C@@H](O)[C@@H](C)CC(C)=CC=C[C@H](OC)[C@@H]([C@@H](C)[C@@H](O)[C@H](C)[C@@]2(O)C[C@@H](O)[C@H](C)[C@@H](C(C)C)O2)OC1=O [Bafilomycin A1] | 3 µM
16 | COc1cc([C@@H]2c3cc4c(cc3[C@H](O)[C@H]3COC(=O)[C@H]23)OCO4)cc(OC)c1OC [Podophyllotoxin] | ≤ 0.3 µM
17 | CC[C@]12C=CCN3CC[C@]4(C(=C(C(=O)OC)C1)Nc1ccccc14)[C@@H]32 [Tabersonine dichlorhydrate] | 9 µM

What follows are compounds tested on HepG2-TP53BP1-CLTA in the same assay as above. Details: treatment time: 24 h.
Summary of the method: as §1

Row | SMILES | lowest phenotypically active concentration
18 | C[C@@]1(CO)[C@H](O)CC[C@@]2(C)[C@H]1CC[C@H]1C[C@@H]3C[C@@]12CC[C@]3(O)CO [Aphidicolin] | ≤ 0.3 µM
19 | COC(=O)[C@@]1(O)C[C@H]2O[C@]1(C)n1c3ccccc3c3c4c(c5c6ccccc6n2c5c31)C(=O)NC4 | ≤ 0.3 µM
20 | COc1ccc(N(C(=O)Oc2c(C)cccc2C)c2ccnc(Nc3ccc(N4CCN(C)CC4)cc3)n2)c(OC)c1 | 1 µM
21 | COc1ccc2c(c[n+](C)c3c4cc5c(cc4ccc23)OCO5)c1OC [Chelerythrine chloride] | 9 µM
22 | CC[C@@H]1C=CC=CC[C@H](C)[C@@H](O)[C@](C)(O)C(=O)[C@H](C)[C@@H](O)[C@H](C)C(=O)[C@H](C)[C@@H](O)[C@H](C)C=CC(=O)O[C@H]2[C@@H](C)[C@@H](CC1)O[C@@]1(CC[C@@H](C)[C@@H](C[C@H](C)O)O1)[C@@H]2C [Oligomycin A] | ≤ 0.3 µM
23 | CC(C)[C@@]1(NC(=O)[C@@H]2C[C@@H]3c4cccc5[nH]cc(c45)C[C@H]3N(C)C2)O[C@@]2(O)[C@@H]3CCCN3C(=O)[C@H](Cc3ccccc3)N2C1=O [Dihydroergocristine mesylate] | 9 µM
24 | C[C@]12CC[C@H]3[C@@H](CC[C@]4(O)C[C@@H](O)CC[C@]34C=O)[C@@]1(O)CC[C@@H]2C1=CC(=O)OC1 [Strophanthidin] | ≤ 0.3 µM
25 | C=C1[C@@H](O)C2C=CC[C@H](C)C(=O)[C@](C)(O)C=C[C@@H](OC(C)=O)[C@]23C(=O)N[C@H](Cc2ccccc2)[C@@H]3[C@@H]1C (some centres undefined) [Cytochalasin D] | ≤ 0.3 µM
26 | COc1ccc(C[C@H]2NC[C@H](O)[C@H]2OC(C)=O)cc1 [Anisomycin] | ≤ 0.3 µM
27 | C[C@@H]1CC[C@H]2[C@@H](C)C(=O)O[C@@H]3O[C@@]4(C)CC[C@@H]1[C@]32OO4 [Artemisinin] | 1 µM
28 | O=C1NC(=O)c2c1c1c3ccccc3n3c1c1c2c2ccccc2n1C1CCC3O1 | 9 µM
29 | Cc1sc2c(c1C)C(c1ccc(Cl)cc1)=N[C@@H](CC(=O)OC(C)(C)C)c1nnc(C)n1-2 | ≤ 0.3 µM
30 | CN1C[C@H](C(=O)N[C@]2(C)O[C@@]3(O)[C@@H]4CCCN4C(=O)[C@H](Cc4ccccc4)N3C2=O)C[C@@H]2c3cccc4[nH]cc(c34)C[C@H]21.CN1C[C@H](C(=O)N[C@]2(C)O[C@@]3(O)[C@@H]4CCCN4C(=O)[C@H](Cc4ccccc4)N3C2=O)C[C@@H]2c3cccc4[nH]cc(c34)C[C@H]21 [dihydroergotamine] | 9 µM
31 | C[C@@]12C(=O)OC(=O)[C@]1(C)[C@H]1CC[C@@H]2O1 [Cantharidin] | 9 µM
32 | COc1cc2c(c(OC)c1OC)-c1ccc(OC)c(=O)cc1[C@@H](NC(C)=O)CC2 [colchicine] | ≤ 0.3 µM
33 | CC(C)(O)[C@H]1O[C@H]2CC[C@@]3(C)[C@@](O)(CC[C@H]4Cc5c([nH]c6ccccc56)[C@@]43C)C2=CC1=O [paxilline] | 9 µM
34 | N#CC(C#N)=NNc1cccc(Cl)c1 | 9 µM
35 | CCN1CCN(C(=O)Cc2ccc(Nc3ncc(F)c(Nc4ccc(C(=O)Nc5ccccc5Cl)cc4)n3)cc2)CC1 | ≤ 0.3 µM
36 | O=C(NCCN1CCC2(CC1)C(=O)NCN2c1cccc(F)c1)c1ccc(F)c(F)c1 [ML 298 hydrochloride] | 9 µM
37 | CCn1cnc2c(Nc3cccc(Cl)c3)nc(N[C@H]3CCCC[C@H]3N)nc21 | 1 µM
38 | O=C(Nc1ccncc1)C(=O)c1cn(Cc2ccc(Cl)cc2)c2ccccc12 [Indibulin] | 1 µM
39 | CC[C@@H](C(=O)[C@@H](C)[C@@H](O)[C@H](C)[C@@H]1O[C@@H]([C@@H](CC)C(=O)O)CC[C@@H]1C)[C@H]1O[C@]2(C=C[C@@H](O)[C@]3(CC[C@@](C)([C@H]4CC[C@](O)(CC)[C@H](C)O4)O3)O2)[C@H](C)C[C@@H]1C [Salinomycin Sodium] | 1 µM
40 | CN1C[C@H](C(=O)N[C@]2(C)O[C@@]3(O)[C@@H]4CCCN4C(=O)[C@H](Cc4ccccc4)N3C2=O)C=C2c3cccc4[nH]cc(c34)C[C@H]21 [ergotamine] | 3 µM
41 | N#CC(C#N)=NNc1ccc(OC(F)(F)F)cc1 | 9 µM
42 | COC1=CC(C)=C[C@@H](C)[C@@H](O)[C@@H](C)CC(C)=CC=C[C@H](OC)[C@@H]([C@@H](C)[C@@H](O)[C@H](C)[C@@]2(O)C[C@@H](O)[C@H](C)[C@@H](C(C)C)O2)OC1=O [Bafilomycin A1] | 9 µM
43 | COc1cc([C@@H]2c3cc4c(cc3[C@H](O)[C@H]3COC(=O)[C@H]23)OCO4)cc(OC)c1OC [Podophyllotoxin] | 1 µM
44 | CC[C@]12C=CCN3CC[C@]4(C(=C(C(=O)OC)C1)Nc1ccccc14)[C@@H]32 [Tabersonine dichlorhydrate] | 9 µM
